According to PubChem BioAssay AID623911 (Vanderbilt High Throughput Screening Facility, 2012):
The campaign covered roughly 2,100 compounds. About 770 (37%) were called active.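 The calls were made as follows: active = by-eye trace score of 1 for enhancers or -1 for inhibitors, so actives lie on both sides (some results past the limit were not filed as active); inactive = score 0, or 3 fluorescent, or 4 baseline rise.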 The list shows a part of the results.

Each compound was assayed against G protein-activated inward rectifier potassium channel 2 (Homo sapiens) + G protein-activated inward rectifier potassium channel 1 (Homo sapiens) (UniProt P48051+P48549) (assay: GIRK1/2 thallium flux modulators, retest, confirmation, cell-based, HEK293 rmGlu8/hGIRK1/2, FluoZin-2 (AID 623911)). Conditions: HEK293 rmGlu8/hGIRK1/2, thallium flux FluoZin-2; actives lie on both sides; glutamate co-added at its EC20 level.
G protein-activated inward rectifier potassium channel 2 (Homo sapiens) + G protein-activated inward rectifier potassium channel 1 (Homo sapiens), sequence (P48051 whole entry, looked up): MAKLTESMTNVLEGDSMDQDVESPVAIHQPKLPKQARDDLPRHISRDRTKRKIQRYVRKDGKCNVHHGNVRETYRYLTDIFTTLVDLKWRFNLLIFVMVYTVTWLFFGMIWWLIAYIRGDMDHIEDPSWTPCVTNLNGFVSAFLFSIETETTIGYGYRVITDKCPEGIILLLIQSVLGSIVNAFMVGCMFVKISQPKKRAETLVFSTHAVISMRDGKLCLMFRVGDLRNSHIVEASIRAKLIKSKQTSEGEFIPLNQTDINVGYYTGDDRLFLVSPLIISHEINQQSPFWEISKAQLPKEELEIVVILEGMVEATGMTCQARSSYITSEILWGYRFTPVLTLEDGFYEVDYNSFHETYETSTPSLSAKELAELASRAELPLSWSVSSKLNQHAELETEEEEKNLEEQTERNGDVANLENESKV
G protein-activated inward rectifier potassium channel 2 (Homo sapiens) + G protein-activated inward rectifier potassium channel 1 (Homo sapiens), sequence (P48549 whole entry, looked up): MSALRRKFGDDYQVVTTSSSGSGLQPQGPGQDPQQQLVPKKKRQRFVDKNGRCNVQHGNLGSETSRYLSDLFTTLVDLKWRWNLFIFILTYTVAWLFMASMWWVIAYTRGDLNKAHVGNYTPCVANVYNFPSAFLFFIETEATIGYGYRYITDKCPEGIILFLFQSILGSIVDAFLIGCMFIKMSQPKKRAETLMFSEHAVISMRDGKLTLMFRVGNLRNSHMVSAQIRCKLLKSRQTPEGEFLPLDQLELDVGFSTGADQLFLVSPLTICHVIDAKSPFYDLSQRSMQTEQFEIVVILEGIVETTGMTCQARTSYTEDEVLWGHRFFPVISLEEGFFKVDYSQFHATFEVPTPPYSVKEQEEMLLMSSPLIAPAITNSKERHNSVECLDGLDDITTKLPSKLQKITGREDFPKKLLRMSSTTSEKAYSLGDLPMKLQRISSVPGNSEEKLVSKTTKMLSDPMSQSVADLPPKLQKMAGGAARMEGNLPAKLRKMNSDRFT
With `Clc1ccccc1-c1nnc2sc(-c3ccccn3)nn12` the manual score was 0.5 (inactive). For `C/C(N)=C(/C#N)C(=O)CSc1nc2cc(Cl)ccc2c(=O)n1-c1ccc(C)cc1`, the manual score was 0 (inactive). In the case of `CCCc1cc(=O)n2[nH]c(-c3ccc(Br)cc3)cc2n1`, the manual score is reported as 0 (inactive). With `CSc1cccc(NC(=O)CN(c2ccc(C)cc2C)S(C)(=O)=O)c1` the manual score was 1 (active). `Cc1nn(-c2ccccc2)c(OC(=O)c2cccs2)c1S(=O)(=O)c1ccccc1` was tested, and the manual score was 0 (inactive). In the case of `CCOC(=O)C1CCN(C(=O)N(C)C)CC1`, the manual score is reported as 0 (inactive). `CCOC(=O)c1c(-c2ccc(C)o2)csc1NC(=S)NC(=O)c1cccs1` was tested, and the manual score was 0 (inactive). With `Cc1cc([N+](=O)[O-])ccc1NC(=S)NC(=O)Cc1ccccc1` the manual score was 0 (inactive). `Cc1ccc(NC(=S)N/N=C/c2c(Cl)cccc2Cl)c(C)c1` was tested, and the manual score was 0 (inactive). `CCOC(=O)c1ccc(NC(=S)NC(=O)COc2ccccc2)cc1` was tested, and the manual score was 0.5 (inactive). With `CCOC(=O)CSc1nc(C)c2cc(OC)ccc2n1` the manual score was 0 (inactive). With `CCCn1c(=O)c2ccccc2n2c(SCCOc3ccccc3F)nnc12` the manual score was -1 (active). With `CC(C)C1Cc2c(sc3[nH]c(=S)n(Cc4ccccc4)c(=O)c23)CO1` (stereo not drawn) the manual score was 1 (active). For `COc1ccc(C(CCNCc2ccccc2F)c2ccc(F)cc2)cc1` (stereo not drawn), the manual score was -1 (active). In the case of `O=C(Nc1nnc(-c2ccc(Cl)cc2)o1)c1nc2ccccc2s1`, the manual score is reported as 1 (active). For `O=C(NC(=S)Nc1cccc(Cl)c1N1CCCCC1)c1ccco1`, the manual score was 0 (inactive). `COc1ccc(/C=N/NC(=O)c2nc(-c3ccccc3)cc(-c3ccccc3)n2)cc1` was tested, and the manual score was 0 (inactive). In the case of `CCCn1c(NCc2ccc(N(C)C)cc2)nc2ccccc21`, the manual score is reported as -1 (active). For `Cc1cccc(-n2ncc3c(NCCc4ccc(S(N)(=O)=O)cc4)ncnc32)c1`, the manual score was 0 (inactive). `O=C(NC(=S)NCC1COc2ccccc2O1)c1ccccc1` (stereo not drawn) was tested, and the manual score was 0 (inactive). With `Cc1ccc(C2c3c(oc4ccc(Cl)cc4c3=O)C(=O)N2CCCN2CCOCC2)o1` (stereo not drawn) the manual score was 0.5 (inactive). In the case of `CCN1CCN(c2ccc(NC(=O)CCc3c(C)nc4c(-c5ccccc5)c(C)nn4c3C)cc2)CC1`, the manual score is reported as 0 (inactive). In the case of `COC(=O)c1cc(OC)c(OC)cc1NC(=O)Nc1ccc(OC)cc1OC`, the manual score is reported as 0 (inactive). For `Cc1ccccc1C(=O)NNC(=S)NC(=O)c1ccc(Cl)cc1Cl`, the manual score was 1 (active). In the case of `O=c1c2cccnc2[nH]c(=S)n1Cc1ccccc1`, the manual score is reported as 0 (inactive). `COc1cccc(C(=O)NC(=S)N2CCN(c3ccc(C(F)(F)F)cc3[N+](=O)[O-])CC2)c1` was tested, and the manual score was 0.5 (inactive). `CC1=C(C(=O)OCC2CCCO2)C(c2ccc(C)o2)C2=C(CC(c3ccc(F)cc3)CC2=O)N1` (stereo not drawn) was tested, and the manual score was -1 (active). In the case of `Cc1cccc(-n2c(-c3csc(C(C)C)c3)n[nH]c2=S)c1`, the manual score is reported as 0 (inactive). In the case of `Cc1c(C(=O)NC(=S)Nc2ccccc2N2CCCC2)cccc1[N+](=O)[O-]`, the manual score is reported as 0 (inactive). `O=C(NC(=S)N1CCCc2ccccc21)c1ccccc1` was tested, and the manual score was 1 (active). With `Cc1ccc(C(=O)c2ccc(N3CCOCC3)c(F)c2)cc1` the manual score was 0 (inactive). `CCOC(=O)c1ccccc1NC(=O)CSc1nnc(COc2ccccc2)n1CC` was tested, and the manual score was -0.5 (inactive). In the case of `CO/N=C(\Cn1ncc(N2CCCC2)c(Br)c1=O)c1ccc(Cl)cc1`, the manual score is reported as -1 (active). In the case of `CCn1c(SCC(N)=O)nc2c(c1=O)C1(CCCC1)Cc1ccccc1-2`, the manual score is reported as 0 (inactive). In the case of `S=c1nc(-c2ccc(Br)cc2)oc2c1CCCC2`, the manual score is reported as 1 (active). `CCOC(=O)N1CCN(C(=O)CSc2nc3c(c(=O)n2-c2ccccc2OC)SCC3)CC1` was tested, and the manual score was 0 (inactive). `CC(C)OC(=O)/C(=C/c1cccnc1)NC(=O)c1ccccc1` was tested, and the manual score was 0 (inactive). For `Cc1ccc(Cn2c(SCC(=O)NCC3CCCO3)nc3c(sc4ccccc43)c2=O)cc1` (stereo not drawn), the manual score was 0.5 (inactive). In the case of `O=C(NC(=S)Nc1ccccc1)c1csnn1`, the manual score is reported as 1 (active). In the case of `Clc1ccccc1-c1nnc2sc(-c3ccc4c(c3)OCO4)nn12`, the manual score is reported as 0 (inactive). With `CCCOC(=O)NC(CC)COC(=O)Nc1cccc(C)c1C` (stereo not drawn) the manual score was 0 (inactive). With `FC(F)(F)c1ccc2nnc(-c3c(Cl)cccc3Cl)n2c1` the manual score was 0 (inactive). In the case of `COCCNC(=O)CCCCCn1c(=S)[nH]c2ccccc2c1=O`, the manual score is reported as 0 (inactive). With `COc1ccc2cc(C(=O)NCC(=O)O)sc(=O)c2c1OC` the manual score was 0 (inactive). `COc1ccc(/C=C/C(=O)c2cc(Br)ccc(=O)c2O)cc1` was tested, and the manual score was 1 (active). `CSc1nc2ccccc2cc1/C=C(\C#N)c1cccc(C)c1` was tested, and the manual score was 0 (inactive). `CCCSc1nc(C)nc2c1c(=O)n(C)c(=O)n2C` was tested, and the manual score was 0 (inactive). In the case of `O=C(NCc1ccc2c(c1)OCO2)C1CCN(Cc2cnn(-c3ccccc3)c2-n2cccc2)CC1`, the manual score is reported as -1 (active). For `CSC1=NSC2=NC(=O)/C(=C/c3coc4ccccc4c3=O)C(=N)N12`, the manual score was 3 (inactive). `C=CCN1CCN(C(c2ccc(Cl)cc2)c2nnnn2CCc2ccc(OC)c(OC)c2)CC1` (stereo not drawn) was tested, and the manual score was -1 (active). In the case of `CCOC(=O)C1=NN(C(=O)c2ccc(C)cc2)C(O)(c2ccc(Cl)cc2)C1` (stereo not drawn), the manual score is reported as 1 (active). With `Oc1[nH]c2ccccc2c1N=Nc1nc2ccccc2s1` the manual score was 1 (active). `CCOc1ccc2nc(NC(=O)C(CC)Sc3nc(C)cc(=O)[nH]3)sc2c1` (stereo not drawn) was tested, and the manual score was 0 (inactive). With `O=C(CSCC(=O)N1CCCCC1)Nc1nc(-c2ccc(Cl)s2)cs1` the manual score was 0 (inactive). In the case of `COC(=O)c1ccccc1NC(=O)Nc1cnccn1`, the manual score is reported as 0.5 (inactive). In the case of `CCOC(=O)N1CCC(NC(=O)c2cnn3c2NC(c2ccco2)CC3C(F)(F)F)CC1` (stereo not drawn), the manual score is reported as 0 (inactive). For `O=C1N=C(c2ccccc2)S/C1=C\c1cccs1`, the manual score was 0 (inactive). With `Cc1nc(/N=C(\N)NC(=O)c2ccccc2)nc2ccccc12` the manual score was 0 (inactive). For `O=C(CC(=O)Nc1ccccn1)Nc1ccccn1`, the manual score was 0 (inactive). For `Cn1c(-c2sc3ccccc3c2Cl)n[nH]c1=S`, the manual score was 0 (inactive). In the case of `CC(=O)c1c(C)[nH]c(C(=O)CSc2ncnc3sc(-c4ccccc4)cc23)c1C`, the manual score is reported as 1 (active). For `COc1cc(C)nc(N(Cc2ccccc2)S(=O)(=O)c2ccccc2)n1`, the manual score was -1 (active). In the case of `CCn1cc(C(=O)N2CC=C(c3ccccc3)CC2)c(=O)c2ccc(C)nc21`, the manual score is reported as 0 (inactive). For `CC(NC(=O)C1CC=CCC1C(=O)O)C1CC2CCC1C2` (stereo not drawn), the manual score was 0 (inactive). For `CC(/C=N/n1c(COc2ccccc2)n[nH]c1=S)=C\c1ccccc1`, the manual score was 0 (inactive). `CCCCn1c(N)c(C(=S)NC(=O)CC(C)C)c(=O)n(C)c1=O` was tested, and the manual score was 1 (active). `COc1ccccc1C(c1nnnn1CCc1ccccc1)N1CCCCCC1` (stereo not drawn) was tested, and the manual score was -1 (active). In the case of `CCCC(=O)n1nc(-c2ccccc2)nc1N`, the manual score is reported as 0 (inactive). For `C=CCNC(=O)C1CC(=O)N(c2ccc(OCC(=O)Nc3ccccc3)cc2)C1` (stereo not drawn), the manual score was 0 (inactive). In the case of `CCOC(=O)C1=C(NC(=S)NC(=O)c2ccccc2)c2ccccc2CC1(C)C`, the manual score is reported as 0 (inactive). For `CCC(=O)Nc1ccc2c(c1)ncn2-c1ccc(OC)cc1`, the manual score was 0 (inactive). In the case of `CCCCn1c(O)c(N=Nc2ccccn2)c2ccccc21`, the manual score is reported as 0 (inactive). In the case of `Cc1cc(N2C(=O)C(O)=C(C(=O)c3ccc(C)o3)C2c2cccs2)no1` (stereo not drawn), the manual score is reported as 0 (inactive). For `CCCCCCN1C2=NCCN2c2ccccc21`, the manual score was -1 (active). `O=C(COc1ccc(Cl)cc1Cl)Nc1ccccn1` was tested, and the manual score was 0 (inactive). For `COC(=O)c1ccc(N2C(=O)CC(Sc3n[nH]c(C)n3)C2=O)cc1` (stereo not drawn), the manual score was 0 (inactive). For `O/N=C/c1cc(Cl)ccc1OCc1cccc2ccccc12`, the manual score was 0 (inactive). For `O=C(Nc1ccc(Cl)cc1)NC1CCCCC1Cc1ccco1` (stereo not drawn), the manual score was 1 (active). `COc1ccccc1Nc1ccc(Nc2ccccc2OC)nn1` was tested, and the manual score was 1 (active). With `CN1C(=O)c2oc3ccccc3c(=O)c2C1c1ccccn1` (stereo not drawn) the manual score was 0 (inactive). For `O=C(CSc1nnnn1-c1ccc(O)cc1)Nc1cccc(S(=O)(=O)N2CCCC2)c1`, the manual score was -1 (active). With `CC1=C(n2nnc3ccccc32)C(c2ccccc2)C(C#N)=C(N)O1` (stereo not drawn) the manual score was 0 (inactive). `COc1ccc(CNCCC(c2ccc(F)cc2)c2ccc(OC)cc2)cc1` (stereo not drawn) was tested, and the manual score was -1 (active). For `CCCCCc1nnc(NC(=O)Cc2cccs2)s1`, the manual score was 0 (inactive). For `CCN(C(=O)CN1CCN(c2ccccc2O)CC1)c1c(N)n(Cc2ccccc2)c(=O)[nH]c1=O`, the manual score was 0 (inactive). `Cc1ccccc1C(=O)NNC(=O)C(=O)Nc1cccc(Cl)c1C` was tested, and the manual score was 1 (active). With `CCOC(=O)c1ccc(CNCc2ccc(Br)cc2)cc1` the manual score was 0 (inactive). With `CCn1c(SCc2nc(-c3ccccc3)no2)nc2ccccc21` the manual score was 0 (inactive). `CCCc1cc(-c2n[nH]c(=S)n2CC(C)C)cs1` was tested, and the manual score was 0 (inactive). For `COC(=O)c1ccc(C(=O)OC)c(NC(=O)CSc2nc(-c3ccco3)cc(C(F)(F)F)n2)c1`, the manual score was -0.5 (inactive). For `CCCc1noc2c1/C(=N\O)CC(CC(C)SCC)C2` (stereo not drawn), the manual score was -1 (active). With `Cc1c(NC(=S)NC(NC(=O)CC(C)C)C(Cl)(Cl)Cl)c(=O)n(-c2ccccc2)n1C` (stereo not drawn) the manual score was 0 (inactive). `CC(=O)Nc1ccc(SCC(=O)c2cc(C)n(-c3ccccc3F)c2C)cc1` was tested, and the manual score was 0 (inactive). In the case of `COC(=O)c1c(NC(=S)NC(=O)c2ccco2)sc2c1CCCC2`, the manual score is reported as 0 (inactive). For `Cc1ccc(NC(=O)COc2cccnc2[N+](=O)[O-])cc1S(=O)(=O)N1CCCCC1`, the manual score was 1 (active). With `O=C(Cc1ccccc1)N/N=C/c1cccn1-c1ccc([N+](=O)[O-])cc1` the manual score was 1 (active). With `S=c1[nH]nc(-c2ccco2)n1/N=C/c1ccc(Cl)cc1Cl` the manual score was 1 (active). In the case of `COc1ccccc1-c1ccc(NC2CCCC2)nn1`, the manual score is reported as 0 (inactive). For `CCCCCCCC1CC(CSC(=N)N)OC1=O` (stereo not drawn), the manual score was -1 (active). In the case of `CCNC(=S)N/N=C/c1c(Cl)cccc1Cl`, the manual score is reported as 0.5 (inactive). With `CC1=NN(C(N)=S)C(=O)C1N=Nc1ccccc1C` (stereo not drawn) the manual score was 1 (active). For `CCN(CC)c1ccc2cc(C=O)c(=O)oc2c1`, the manual score was 3 (inactive). `CNC(=S)N=Nc1c(O)[nH]c2ccc(C(C)C)cc12` was tested, and the manual score was 0 (inactive).
